Bioassay records from PubChem BioAssay.
p53 reactivator – restores transcriptional activity of mutant p53; H1299 p53-A138V BP100-luciferase reporter, luminescence, 24 h; Potency, µM (highest dose often 92.2 µM), for inactives: at the highest dose activity change, positive = activation, hits mostly activators; 0.063% of 320,000 active; active means well fitted activation curve with a large enough effect; inconclusive means small, poorly fitted or top-dose-only effect; inactive means no such curve, though single readings can be large or run the other way; further: potency means the concentration at half of the fitted maximal effect; % of control where 0% means no effect; nearly all actives have a fitted effect of over 45% in size
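p53-null H1299 cells stably carrying temperature-sensitive p53-A138V and a BP100-luciferase reporter were pinned with compounds (4-point, 1:5 series) and held 24 hrs at 37 deg C. Luminescence was read 10 min after detection reagent.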
ClpP mod – qHTS Assay for Activators of ClpP; ATP-dependent Clp protease proteolytic subunit (Bacillus subtilis (strain 168)), P80244; purified B. subtilis ClpP, FRET peptide cleavage, 20 min; Potency, µM (doses to about 57.5 µM), for the others: at the top dose activity change, negative = active; 1.9% of 340,000 active; active means well fitted falling curve with a large enough effect; inconclusive means small, poorly fitted or top-dose-only effect; inactive means no such curve, though single readings can be large or run the other way; further: potency means the concentration at half of the fitted maximal effect; the source files actives as falling curves though it sought activators and does not explain the sign; nearly all actives have a fitted effect of over 65% in size
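Buffer: 100 mM Tris/HCl pH8, 100 mM KCl, 0.05% low protease BSA, 2.5% glycerol, 0.01% Tween-20. ClpP 10 microg/mL final; 20 min RT; delta FRET normalized to ADEP and DMSO controls.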
TRPV1 PAM – human TRPV1 potentiation. Q8NER1. TRPV1-expressing cells, Fluo-8 calcium influx, capsaicin EC20 potentiation. potentiation, % at 8.33 µM. 0.02% of 320,000 active; in the data active means potentiation above about 80%; inconclusive means between about 30% and that limit; further: 0% is about no effect
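Cells expressing TRPV1 were dye-loaded with Fluo-8 and read kinetically: 10 s baseline, 3 min after compound (agonist portion), then 2 min after EC20 capsaicin (allosteric enhancer portion). Calcium-bound dye fluorescence at 480/520 nm.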
TRPV1 ag – agonists of human vanilloid receptor 1 (TRPV1); AID 540275; 0.19% of 320,000 active; Q8NER1; activation, % at 8.33 µM; TRPV1-expressing cells, Fluo-8 calcium influx, agonist mode; in the data active means activation above about 80%; inconclusive means between about 30% and that limit; further: 0% is about no effect
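Cells expressing TRPV1 were dye-loaded with Fluo-8 and read kinetically: 10 s baseline, 3 min after compound (agonist portion), then 2 min after EC20 capsaicin (allosteric enhancer portion). Calcium-bound dye fluorescence at 480/520 nm.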
KCNH2 WT inh – blocks the wildtype human KCNH2 potassium channel; U2OS, BacMam KCNH2, thallium flux FluxOr; stronger effect = lower value; 0.37% of 340,000 active; activity change, % at 1.84 µM; Q12809;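 active means maximum activity change below -70%; inconclusive means maximum activity change between -70% and -50%; inactive means maximum activity change above -50%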; further: on the % scale 0 is the no-effect control and ±100 the full control effect
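U2OS cells were transduced with wild-type KCNH2 virus (2.03 x 10^8 / mL) for 4 h at room temperature, then cultured overnight at 37 C. Thallium flux was read with FluxOr dye. Rate constants were normalized to DMSO controls.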
KCNH2 3.1 block – inhibitors of human KCNH2 3.1 potassium channel isoform. U2OS KCNH2 3.1, thallium flux FluxOr; stronger effect = lower value. AID 720553. 0.95% of 340,000 active. activity change, % (tested at about 1.8 µM);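 active means maximum activity change below -70%; inconclusive means maximum activity change from -70% to -50%; inactive means maximum activity change above -50%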;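 further: thallium influx rate constant from kinetic fluorescence after stimulation buffer; on the % scale 0 is the no-effect control and ±100 the full control effect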
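Thallium flux read-out: FluxOr dye with Red40 quencher in HBSS/HEPES, 45 min at RT. Rate constants from kinetic reads were normalized to positive and negative DMSO controls. Cells: U2OS virally expressing the 3.1 isoform.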
Numbers without * were called inactive; ? = inconclusive; / = no result given. Rows were chosen to be rich in hits. Some 2.6% of all compounds tested hit in one or more screens of this group.

SMILES | p53 reactivator | ClpP mod | TRPV1 PAM | TRPV1 ag | KCNH2 WT inh | KCNH2 3.1 block
Nc1c(Cl)cc(Cl)cc1C(=O)OCC(=O)NC1CC1 | 1% | 8.9µM* | 11 | 2 | 38 | -17
CCOc1ccc(NC(=O)NCCN2CCN(c3cc(Cl)ccc3C)CC2)cc1 | / | 0% | / | / | / | /
CCCNC(=O)C(Cc1ccccc1F)NC(=O)c1ccc(C#N)cc1 (configuration not stated) | -11% | 2% | -20 | 17 | 7 | -99*
CCC(=O)N1Cc2cc(C(=O)Nc3nccs3)nc(-c3cccc(-c4ccccc4OC)c3)c2[C@@H]1CCO | / | -10% | / | / | / | /
Cc1ccc(OC(=O)COc2ccccc2C)c(-n2nc3ccccc3n2)c1 | 40µM* | ? | -7 | 9 | -5 | 6
O=C(COC(=O)c1ccc(Cl)nc1)c1ccc2c(c1)OCCO2 | 2% | 0% | 4 | 5 | -107* | 13
Cc1nc(-c2nc(C(=O)NNS(C)(=O)=O)cs2)cs1 | 1% | -1% | 15 | 1 | -11 | 4
COc1cc(C(O)c2nc(-c3csc4ccccc34)cs2)ccc1F (configuration not stated) | / | -2% | / | / | / | /
Cc1cc(C)cc(NC(=O)N2CCC(CN3CCc4ccccc4C3)CC2)c1 | / | 2% | / | / | / | /
COCCCNC(=O)c1cnn(-c2ccccc2Cl)c1C1CCN(C(=O)OC(C)(C)C)CC1 | / | 1% | / | / | / | /
Cc1ccc(OCC(=O)N(Cc2ccco2)Cc2ccco2)cc1C | / | 1% | / | / | / | /
CN(C)c1ccc(/C=C2\C=Cc3ccccc32)cc1[N+](=O)[O-] | / | 0% | / | / | / | /
CC(Nc1nc(-c2ccc(F)cc2)cs1)c1nc2cc(C(F)(F)F)ccc2n1CCCO (configuration not stated) | / | -2% | / | / | -16 | -12
CN(C)S(=O)(=O)c1cccc(-c2cn3cc(Cl)ccc3n2)c1 | 3% | 28µM* | -6 | 13 | -8 | 5
COc1cc2c(cc1CNC[C@H]1O[C@@H](n3cnc4c(N)ncnc43)[C@H](O)[C@@H]1O)OCO2 | 8% | 1% | / | / | -2 | 6
Cc1nn2c(-c3ccco3)ccnc2c1-c1ccc(Cl)cc1 | / | 2% | / | / | / | /
Clc1cccc(-c2ccc(-c3nc4ccccn4c3NCc3ccccc3)cc2)c1 | ? | ? | / | / | 0 | 5
CN[C@H]1C[C@@H](c2ccccc2)N(C(C)=O)C[C@H]1CO | / | -1% | / | / | / | /
CCOCCc1nnc(NC(=O)C(=O)c2cc(C)n(-c3ccc(C)c(C)c3)c2C)s1 | / | 0% | / | / | / | /
Brc1cccc(Cn2c(-c3cncs3)nc3ccccc32)c1 | 2% | -11% | 3 | 1 | -5 | -1
COc1ccc(-c2csc(C(C)(O)c3ccccc3)n2)cn1 (configuration not stated) | / | -2% | / | / | / | /
COc1ccc(C(=O)C[C@@H]2OC[C@H](Cc3ccccc3)N2S(=O)(=O)c2ccc(C)cc2)cc1OC | / | -2% | / | / | / | /
COc1ccccc1-c1sc2ccccc2c1-c1ccc(O)cc1 | -1% | 20µM* | / | / | 2 | -1
Cc1sc(-c2cc3ccccc3oc2=O)nc1-c1ccc(Cl)cc1 | / | 32µM* | / | / | / | /
COc1cc(NC(=O)c2cc3ccccc3o2)ccc1NC(=O)c1ccco1 | 8% | / | -1 | 1 | 14 | -81*
SMILES | p53 reactivator | ClpP mod | TRPV1 PAM | TRPV1 ag | KCNH2 WT inh | KCNH2 3.1 block
Cc1nc2c(C(=O)NCCC(C)C)c[nH]n2c(=O)c1Cl | 1% | 32µM* | 10 | 0 | 13 | -7
Cc1cccn2c(=O)c3cc(C(=O)NCCN4CCOCC4)c(=N)n(CCc4ccccc4)c3nc12 | -2% | 3.2µM* | -13 | 30 | -2 | -9
CC(C)Oc1ccc(NC(=O)Oc2ccccc2)cc1 | 13% | 0% | -5 | 6 | 3 | -207*
NS(=O)(=O)c1ccc(NC(=O)/C=C/c2cccs2)cc1 | 3% | / | -20 | ? | -4 | -7
COc1ccc(Cn2c(SCc3ccc(C(=O)NCc4cccs4)cc3)nc3cccnc32)cc1 | / | 28µM* | / | / | / | /
Fc1cccc(NC(=S)NCc2ccccn2)c1 | 14% | -4% | -29 | 26 | 8 | 15
CCOC(=O)c1c(-c2ccc(-c3ccccc3)cc2)csc1NC(=O)c1cccc(N2C(=O)CCC2=O)c1 | -8% | 16µM* | 9 | -6 | -5 | 5
CCOC(=O)c1ccccc1NC(=O)c1nn(C)c2c1COc1ccccc1-2 | / | -10% | / | / | / | /
COc1cccc(CC2(CO)CCCN(Cc3cc(F)ccc3-n3cccn3)C2)c1 (configuration not stated) | -4% | / | -5 | 21 | ? | -105*
COc1ccc(-n2c(=O)c3c(c4cc(OC)ccc4n3C)n(Cc3c(F)cccc3Cl)c2=O)cc1 | / | -12% | / | / | / | /
CC1CCCCC1NC(=O)COC(=O)COc1ccccc1Cl (configuration not stated) | 0% | 1% | 4 | 12 | 17 | 1
C/C(=N\NC(=O)CSc1nc2ccccc2o1)c1ccc(O)cc1 | 3% | / | 1 | 0 | -2 | 28
CCOc1ccc(C2CC(=O)N(c3cccc(F)c3)C3=C2C(=O)OC3)cc1 (configuration not stated) | / | -2% | / | / | / | /
Cc1cc(C)c(C(N)=O)c(NCCc2ccccc2)n1 | 4% | 35µM* | 1 | 1 | -7 | 0
O=C(Cn1c(-c2cccs2)cc2cc(Cl)ccc21)NCc1ccccc1 | / | 28µM* | / | / | / | /
CCCc1nn(C)c2c(=O)[nH]c(-c3cc(S(=O)(=O)Nc4ccc(NC(C)=O)cc4)ccc3OCC)nc12 | -1% | -3% | 0 | 1 | 0 | 9
COC(=O)[C@H]1[C@H]2C[C@@H]3c4[nH]c5cc(OC)ccc5c4CCN3C[C@H]2C[C@@H](OC(=O)/C=C/c2cc(OC)c(OC)c(OC)c2)[C@@H]1OC | 5% | -29% | 10 | 2 | -31 | -73*
Nc1c(C(=O)NCc2ccccc2)c2nc3ccccc3nc2n1-c1ccc2c(c1)OCO2 | 7% | 22µM* | -9 | 5 | 0 | 17
CSc1cccc(NS(=O)(=O)c2ccc3[nH]cc(C(=O)N4CCCC4)c(=O)c3c2)c1 | / | -24% | / | / | / | /
O=c1c2ccccc2ncn1Cc1ccc(Cl)cc1 | -2% | -4% | 3 | 0 | 2 | -98*
CN(C)C(=O)c1cn(-c2ccccc2)nc1-c1cc2ccccc2oc1=O | -5% | / | 5 | -2 | 11 | 8
N#CC1=C(N)N2C(=C(C#N)C13CCN(Cc1ccccc1)CC3)Nc1ccccc12 | -6% | 32µM* | -2 | 0 | -10 | -18
COc1ccc(Cn2c(SCC(=O)N3CCN(c4ccc(F)cc4)CC3)nc3ccccc32)cc1 | / | -7% | / | / | / | /
CCCN(CC1CC1)c1nc(N)c2c(N)nc(OC)cc2c1C#N | -6% | 25µM* | -3 | 9 | -11 | -5
